# Reference: the OligoGym collection
# Target: ROPN1
# Assay: pooled miR-30 sensor sort-seq; sequence = guide strand
# Details: shRNA
row,Sequence,sensor-assay potency score (higher = more potent)
1,TGAAGTACAATCATCTCTGTAT,0.335
2,TCCACTTTGGCAATATACGTGT,-0.784
3,TACAAGAAAATTGATTTTGGGT,0.726
4,TTCCATGTAGTTTAGCATCCTG,-0.0226
5,TCCATGTAGTTTAGCATCCTGC,-1.26
6,TTCTGAAGTACAATCATCTCTG,0.437
7,ATCAGGGCCAATTACTTCCTGT,-0.778
8,ATTCTGAAGTACAATCATCTCT,0.029

# Target: RORB
# Assay: as above
# Details: shRNA
row,Sequence,sensor-assay potency score (higher = more potent)
1,TTGCTTAAATACCTGCAGCTTC,-0.375
2,TATCTGTTTGATTCCAGTCATG,-1.6
3,TTGTTCTGCTGGCTCCTCCTAA,-0.741
4,TTGATCATTTTGACAGAGCTCC,0.0925
5,TTTAATTTCTTCATAGGTGTGG,0.75
6,TTAATTTCTTCATAGGTGTGGG,0.03
7,TTAAACAGTTTCTCTGCCTTGG,0.233
8,TATAACGGAGGAAACAGTGTAT,0.0235
9,TAGGGCAAGACACTTCTGCAGT,-0.56
10,TTCACATGTGATGACTCCGTAG,-1.17
11,TTCCAGTCATGTCAAGTCCTGA,-0.578
12,ATCATTTTGACAGAGCTCCATG,-1.14

# Target: RPF2
# Assay: as above
# Details: shRNA
row,Sequence,sensor-assay potency score (higher = more potent)
1,TAGTCTTCTATAATCTTCTGTT,-0.606
2,TTACATCGAAATCATCGCCAGC,-0.787
3,TTATATAGTACACCGTATGGTT,-0.793
4,TTCAACAGCAACTTATAGCTTC,0.301
5,TTTGCTTAGGTCTTGCTTCTGC,0.678
6,TTTCAGTGCATACACATCTTTA,-0.778
7,ATAATCTTCTGTTACATCGAAA,-0.564
8,TTGTAGTTTGCTTAGGTCTTGC,-0.359
9,TCTTTTTATATAGTACACCGTA,-0.652
10,TTAAGTACTTTTGTCACTGTTG,-0.124
11,TAATTTATAAAGGTCATCCGAT,-0.21
12,TTAGTCTTCTATAATCTTCTGT,0.354

# Target: RPL19
# Assay: as above
# Details: shRNA
row,Sequence,sensor-assay potency score (higher = more potent)
1,TGTTTTTGAACACATTCCCCTT,-1.21
2,TTGCGTGCTTCCTTGGTCTTAG,-0.319
3,TAAAGTCTTGATGATCTCCTCC,0.336
4,TTGATGATCTCCTCCTTCTTGG,0.222
5,TTACCTATGCCCATGTGCCTGC,-0.132
6,TTTTTGAACACATTCCCCTTCA,-0.0211
7,TTCATTGGTCTCATTGGGGTCT,0.294
8,ATACATGTGGCGATCGATCTTC,0.46
